# Several values for one entry are separate records, joined by “and”; a condition that tells them apart may be missing. Identical values can stand only once. Activity calls are given as the source filed them. Unless noted, the rule behind the calls is not given here.
# Legend:
# [1] = liver-stage malaria parasite growth inhibition, primary screen, cell-based, HepG2, luciferase luminescence, HepG2 viability (AID 624349; in the data active = parasite load remaining mostly below about 12%, no sharp cut-off; inactive = mostly above about 10%;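 note: 100% = mean of DMSO negative control wells on the same plate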); details: P. berghei liver stage in HepG2, luciferase luminescence, concentration not given here; parasite load remaining: stronger effect = lower value; viability: measured here: HepG2 viability without parasites
# [2] = Cy5 fluorescence interference with SSB-bound oligo, artefact control for HCV NS3 helicase inhibitor project, biochemical, NIH Clinical Collection, E. coli SSB (AID 743268)
# [3] = tested on: Hepatitis C virus NS3 helicase; assay: HCV NS3 helicase inhibitors, primary screen, biochemical, fluorescence polarization, NIH Clinical Collection (AID 743270); details: NS3 helicase binding to Cy5-dT15 DNA, stronger effect = higher value, concentration not given here
# [4] = molecular target: Single-stranded DNA-binding protein (Escherichia coli (strain K12)) (UniProt P0AGE0); assay: E. coli SSB displacement from DNA, counter-screen for HCV NS3 helicase inhibitor project, biochemical, fluorescence polarization, NIH Clinical Collection (AID 743271; in the data active = inhibition above about 28%); details: stronger effect = higher value, concentration not given here
# [5] = fluorescence interference in NS3h assay format, artefact control for HCV NS3 helicase inhibitor project, biochemical, NIH Clinical Collection (AID 743272); details: fluorescence interference counterscreen, stronger effect = lower value;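 note: HCV NS3 helicase with a Cy5 labelled single stranded DNA probe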
# [6] = tested on: Neuropilin-2 / VEGF-C interaction (human); assay: inhibitors of NRP2–VEGF-C binding, biochemical, microplate binding format, z-score (AID 743281); details: microplate NRP2/VEGF-C binding assay; stronger effect = lower value
# [7] = stimulators of nuclear beta-catenin in C2C12, primary screen, imaging, WNT3A-conditioned medium, mouse C2C12, NPC library (AID 1117326; in the data active = nuclear beta-catenin stimulation mostly above about 4.2%, no sharp cut-off; inactive = mostly below about 10%); details: stronger effect = higher value
# [8] = stimulators of insulin release from INS-1E, primary screen, cell-based, 5 mM glucose, NPC library (AID 1117329;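 active = compound raises insulin release from rat beta cells at 5 mM glucose, no numeric limit stated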); details: rat INS-1E insulin secretion, at 10 µM, stronger effect = higher value
# [9] = growth inhibition of GSK3B-pretreated HCT116 cells – cell-based, CellTiter-Glo, 0.2 to 20 µM (AID 1117336;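 active = compounds lowering colon cancer cell viability after pretreatment blocking the GSK3B kinase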); details: HCT116 viability after GSK3B inhibitor, at 20 µM, stronger effect = higher value
# [10] = inhibition of endothelial tube formation, primary screen, imaging, VEGF stimulated, CD31 staining, tube area, NPC library (AID 1117340;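 active = compound that reduces growth-factor-driven endothelial tube area in a mixed cell culture, no cutoff stated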); details: VEGF-stimulated ADSC/ECFC co-culture, at 10 µM, stronger effect = higher value
# [11] = glucagon-like peptide 1 release enhancers, primary assay, NCI-H716 cell line, NPC library (AID 1117341;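 active = compound raises GLP1 secretion from the human gut endocrine cells, with no numeric limit stated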); details: NCI-H716 cells, at 10 µM, stronger effect = higher value
# [12] = HCT116 colon cancer cell growth inhibition, primary screen, CellTiter-Glo luminescence, NPC library (AID 1117342;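 active = compounds that lower survival of HCT116 colon cancer cells in the luminescence readout, no numeric limit stated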); details: at 20 µM (top of the series)
# [13] = CellTiter-Glo luminescent readout of SW480 viability loss, NPC library primary (AID 1117343;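 active = compounds that lower viability of the colon cancer cells in the luminescence readout, with no numeric limit stated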); details: CellTiter-Glo luminescence; at 20 µM (top of the series)
# [14] = decreased DLD-1 cellular survival, CellTiter-Glo luminescent readout, NPC compound collection, primary HTS (AID 1117346;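 active = compounds that lower survival of DLD-1 colon cancer cells in the luminescence readout, no cutoff given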); details: DLD-1 viability, CellTiter-Glo luminescence; at 20 µM (top of the series)
# [15] = tested on: Hepatitis C virus NS3 helicase; assay: HCV NS3 helicase inhibitors, primary screen, biochemical, fluorescence polarization, LOPAC1280 library (AID 687035; in the data active = inhibition above about 37%); details: Purified HCV NS3 helicase, Cy5-dT15 ssDNA binding fluorescence polarization; stronger effect = higher value; concentration not given here
# [16] = Cy5 fluorescence quenching or enhancement artefacts, artefact control for HCV NS3 helicase inhibitor project, biochemical, LOPAC1280 (AID 687037); details: Cy5-DNA-NS3h complex fluorescence interference counterscreen
Structure (SMILES),parasite load remaining [1],viability [1],fluorescence ratio [2],inhibition [3],inhibition [4],fluorescence ratio [5],z-score [6],nuclear beta-catenin stimulation ([7]; at 10 µM),"nuclear beta-catenin stimulation ([7]; stimulation, at 2 µM) [%]",insulin secretion stimulation [8],viability decrease [9],tube area decrease [10],GLP1 secretion stimulation [11],inhibition of viability [12],viability decrease (inhibition) [13],viability decrease (inhibition) [14],outcome [6],inhibition [15],fluorescence ratio (interference) [16]
COC(=O)CCc1ccc(OCC(O)CNC(C)C)cc1 (stereo not given),82.9% (inactive) and 30.6% (inactive),72.2% and 73%,1.05 (inactive),-1.98% (inactive),-5.49% (inactive),1.01 (inactive),0.0866 (inactive),-2% (inactive),0.1,6.9% (inactive),-7.2% (inactive),-8.1% (inactive),-0.5% (inactive),18.6% (inactive),39.7% (inactive),16.8% (inactive),,,
CCCc1nc(C)c2c(=O)[nH]c(-c3cc(S(=O)(=O)N4CCN(CC)CC4)ccc3OCC)nn12,37.6% (inactive) and 31.5% (inactive) and 37.1% (inactive),202% and 68.7% and 126%,0.94 (inactive),-13.3% (inactive),-1.97% (inactive),0.93 (inactive),,0.1% (inactive),-1,-0.4% (inactive),-11.4% (inactive),-2.1% (inactive),0.1% (inactive),23.1% (inactive),14.2% (inactive),-13.5% (inactive),inactive,,
COc1cc(-c2ccc(=O)[nH]n2)ccc1OC(F)F,107% (inactive) and 103% (inactive) and 31.7% (inactive),78.6% and 72.5%,0.99 (inactive),-2.77% (inactive),-0.87% (inactive),0.94 (inactive),-0.623 (inactive),2% (inactive),0.9,0.6% (inactive),-6.05% (inactive),99.9% (active),11.6% (inactive),-6.7% (inactive),11.4% (inactive),4.45% (inactive),,,
CC[N+](C)(CC)CCOC(=O)C(O)(c1ccccc1)C1CCCCC1 (stereo not given),65.2% (inactive),67.2%,0.93 (inactive),-3.71% (inactive),-1.18% (inactive),0.89 (inactive),-0.249 (inactive),-1% (inactive),3.2,-1.5% (inactive),-16.6% (inactive),-4.7% (inactive),-3.3% (inactive),0.4% (inactive),0.8% (inactive),-8.3% (inactive),,,
CCC1=C(C)CN(C(=O)NCCc2ccc(S(=O)(=O)NC(=O)NC3CCC(C)CC3)cc2)C1=O (stereo not given),156% (inactive) and 92.3% (inactive) and 45.4% (inactive),98.1% and 72.7% and 68.5%,0.97 (inactive),-1.09% (inactive),0.39% (inactive),0.96 (inactive),1.17 (inactive),1% (inactive),-1.7,29.4% (active),34.1% (inactive),-7.2% (inactive),2.3% (inactive),2.4% (inactive),17.1% (inactive),7.8% (inactive),,,
CN(C/C=C/C#CC(C)(C)C)Cc1cccc2ccccc12,40.7% (inactive) and 65.8% (inactive) and 43.2% (inactive),99.2% and 68.9% and 104%,1.06 (inactive),1.19% (inactive),4.52% (inactive),1 (inactive),0.0743 (inactive),5.3% (inactive),2.6,3.2% (inactive),84.2% (active),5.2% (inactive),-3.9% (inactive),82.6% (active),121% (active),70.1% (active),,,
CC(C)(O)c1ccccc1CC[C@@H](SCC1(CC(=O)O)CC1)c1cccc(/C=C/c2ccc3ccc(Cl)cc3n2)c1,105% (inactive) and 55% (inactive),73.6% and 151%,0.98 (inactive),6.73% (inactive),4.52% (inactive),1.03 (inactive),-0.15 (inactive),9.7% (inactive),-0.2,1.4% (inactive),111% (active),-7.2% (inactive),80.8% (active),114% (active),133% (active),102% (active),,,
CC(C)(C#N)c1cc(Cn2cncn2)cc(C(C)(C)C#N)c1,73.5% (inactive) and 47.4% (inactive),67.1% and 158%,0.93 (inactive),-0.22% (inactive),1.18% (inactive),0.92 (inactive),1.38 (inactive),0.3% (inactive),1.7,2.3% (inactive),-0.4% (inactive),-11.4% (inactive),2.1% (inactive),-5.9% (inactive),45.5% (inactive),0.55% (inactive),,,
CC1(C)S[C@@H]2[C@H](N=CN3CCCCCC3)C(=O)N2[C@H]1C(=O)O,101% (inactive),79.6%,1.06 (inactive),-1.98% (inactive),-4.72% (inactive),1.04 (inactive),-0.418 (inactive),0.4% (inactive),0.8,-1.6% (inactive),-5.75% (inactive),4.4% (inactive),-0.7% (inactive),15.1% (inactive),-20.4% (inactive),-12.8% (inactive),,,
CC(C)c1ccc2oc3nc(N)c(C(=O)O)cc3c(=O)c2c1,196% (inactive),67.7%,1.01 (inactive),2.77% (inactive),6.06% (inactive),0.99 (inactive),0.737 (inactive),0.2% (inactive),-1.6,3.2% (inactive),8.7% (inactive),0% (inactive),0.3% (inactive),-17% (inactive),17.9% (inactive),-27.9% (inactive),,,
CCN1CCN(c2cc3c(cc2F)c(=O)c(C(=O)O)cn3C2CC2)CC1,29.1% (inactive) and 34.1% (inactive) and 1.73% (inactive),97.4% and 66.5% and 68.5%,1 (inactive),0.66% (inactive),0.39% (inactive),0.97 (inactive),-0.441 (inactive),0.9% (inactive),0.3,-0.15% (inactive),38% (inactive),8.4% (inactive),0.4% (inactive),36.2% (inactive),11.7% (inactive),-6.2% (inactive),,,
COc1cc(C(=O)NS(=O)(=O)c2ccccc2C)ccc1Cc1cn(C)c2ccc(NC(=O)OC3CCCC3)cc12,103% (inactive) and 39.6% (inactive),73.8% and 104%,0.99 (inactive),16.2% (active),25.3% (inactive),1.03 (inactive),-5.32 (active),0.1% (inactive),0.4,3.85% (inactive),106% (active),44.5% (active),19.5% (inactive),106% (active),120% (active),98.2% (active),,,
CC(Cc1ccccc1)(NC(=O)CN)c1ccccc1 (stereo not given),118% (inactive),74.8%,1.07 (inactive),5.15% (inactive),6.83% (inactive),1.03 (inactive),1.57 (inactive),0.8% (inactive),0,2.2% (inactive),-5.9% (inactive),-10.6% (inactive),0.5% (inactive),13.7% (inactive),17.1% (inactive),19.6% (inactive),,,
CC1CCN(CCCC(=O)c2ccc(F)cc2)CC1,55.3% (inactive),68.6%,1 (inactive),-3.71% (inactive),1.97% (inactive),0.99 (inactive),1.36 (inactive),1.8% (inactive),0.7,8.9% (inactive),5.7% (inactive),10.4% (inactive),-0.3% (inactive),45.7% (inactive),23.2% (inactive),37.1% (inactive),,,
CCCc1c(OCCCCc2nn[nH]n2)ccc(C(C)=O)c1O,103% (inactive),65.9%,1.03 (inactive),5.15% (inactive),-3.18% (inactive),0.98 (inactive),0.174 (inactive),0.3% (inactive),1.2,-0.7% (inactive),49.9% (inactive),15.6% (inactive),6.3% (inactive),54.3% (active),29.7% (inactive),27.7% (inactive),,,
COc1cccc2c1C(=O)c1c(O)c3c(c(O)c1C2=O)C[C@@](O)(C(=O)CO)C[C@@H]3O[C@H]1C[C@H](N)[C@H](O)[C@H](C)O1,,,0.07 (active),7.52% (inactive),90% (active),0.4 (active),0.436 (inactive),28.9% (inactive),27.7,4% (inactive),-114% (inactive),22.7% (active),3% (inactive),40.6% (inactive),99.3% (active),82.4% (active),,,
CC(C)(C)NC(=O)[C@@H]1CN(Cc2cccnc2)CCN1C[C@@H](O)C[C@@H](Cc1ccccc1)C(=O)N[C@H]1c2ccccc2C[C@H]1O,83.6% (inactive),71%,,-1.19% (inactive),1.44% (inactive),1.02 (inactive),0.687 (inactive),1.8% (inactive),1.7,6.7% (inactive),-0.8% (inactive),7.2% (inactive),4.1% (inactive),10% (inactive),-7.5% (inactive),-9.3% (inactive),,,
CN1CCC(=C2c3ccccc3C=Cc3ccccc32)CC1,,,0.97 (inactive),-2.84% (inactive),-0.39% (inactive),0.96 (inactive),-0.162 (inactive),3.3% (inactive),1.3,0.2% (inactive),48.8% (inactive),43.3% (active),11.9% (inactive),39% (inactive),100% (active),31.8% (inactive),,-1% (inactive),1 (inactive)
COc1cc2nc(N3CCN(C(=O)C4COc5ccccc5O4)CC3)nc(N)c2cc1OC (stereo not given),,,1.06 (inactive),-1.36% (inactive),-2% (inactive),0.9 (inactive),,38% (inactive),2.3,-0.7% (inactive),100% (active),85.3% (active),25.7% (active),101% (active),142% (active),103% (active),,-4% (inactive),1 (inactive)

# From PubChem BioAssay
